# Paper PMC7862700, “An all-to-all approach to the identification of sequence-specific readers for epigenetic DNA modifications on cytosine”
# Experiments:
# Test in all cases: DAPPL (digital affinity profiling via proximity ligation, sequencing); 10 mM Tris-HCl pH 7.5, 50 mM NaCl, 1 mM DTT, 4% glycerol, room temperature, 30 min; GST-TFs on glutathione beads, 16-mer random dsDNA library, 0.1% formaldehyde crosslink after washing; high values mean tight binding
# [1] = biological target: T1, FLI1 (Homo sapiens, UniProt Q01543 1-452); conditions: protein: recombinant; tags: N-terminal GST; dsDNA, one strand shown
# T1 sequence: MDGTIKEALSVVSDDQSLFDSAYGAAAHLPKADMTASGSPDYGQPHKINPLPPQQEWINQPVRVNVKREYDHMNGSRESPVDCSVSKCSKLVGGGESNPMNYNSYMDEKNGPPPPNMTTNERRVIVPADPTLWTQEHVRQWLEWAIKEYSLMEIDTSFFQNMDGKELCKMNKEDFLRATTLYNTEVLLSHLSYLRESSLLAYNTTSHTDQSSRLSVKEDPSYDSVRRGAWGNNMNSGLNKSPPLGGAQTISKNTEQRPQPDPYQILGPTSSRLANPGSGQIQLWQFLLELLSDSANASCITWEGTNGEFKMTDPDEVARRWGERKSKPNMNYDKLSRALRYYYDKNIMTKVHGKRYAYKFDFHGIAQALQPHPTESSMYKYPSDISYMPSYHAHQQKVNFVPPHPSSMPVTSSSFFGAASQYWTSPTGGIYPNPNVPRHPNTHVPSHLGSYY
# Procedure, shortened: (§1)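 Each value of binding signal is a hexamer's read frequency for a factor divided by the same hexamer's frequency in the tag-only sample. Barcoded, bead-captured GST fusions of human transcription factors made in yeast were pooled with that sample and incubated with 200 nmole of a random double-stranded 16-mer DNA library in Tris/NaCl/DTT/glycerol buffer at room temperature for 30 min. Washing, 0.1% formaldehyde crosslinking, proximity ligation, PCR and Illumina NextSeq500 sequencing followed.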
# [2] = biological target: T2, ELK1 (Homo sapiens, UniProt P19419 1-428); conditions: protein: recombinant; tags: N-terminal GST; dsDNA, one strand shown
# T2 sequence: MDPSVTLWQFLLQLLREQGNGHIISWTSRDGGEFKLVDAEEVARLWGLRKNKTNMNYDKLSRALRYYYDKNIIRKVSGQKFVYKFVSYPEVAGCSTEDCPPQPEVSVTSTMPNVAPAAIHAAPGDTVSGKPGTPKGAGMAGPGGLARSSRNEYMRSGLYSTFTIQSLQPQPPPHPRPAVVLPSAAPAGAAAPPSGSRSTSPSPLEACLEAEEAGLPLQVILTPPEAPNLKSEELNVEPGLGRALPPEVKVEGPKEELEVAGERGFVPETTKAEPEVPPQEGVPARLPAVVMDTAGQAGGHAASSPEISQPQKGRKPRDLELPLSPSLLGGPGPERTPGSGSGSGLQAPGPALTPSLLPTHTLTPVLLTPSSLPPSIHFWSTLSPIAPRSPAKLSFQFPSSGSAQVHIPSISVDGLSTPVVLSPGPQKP
# Procedure, shortened: as §1
# [3] = biological target: T3, GABPA (Homo sapiens, UniProt Q06546 1-454); conditions: protein: recombinant; tags: N-terminal GST; dsDNA, one strand shown
# T3 sequence: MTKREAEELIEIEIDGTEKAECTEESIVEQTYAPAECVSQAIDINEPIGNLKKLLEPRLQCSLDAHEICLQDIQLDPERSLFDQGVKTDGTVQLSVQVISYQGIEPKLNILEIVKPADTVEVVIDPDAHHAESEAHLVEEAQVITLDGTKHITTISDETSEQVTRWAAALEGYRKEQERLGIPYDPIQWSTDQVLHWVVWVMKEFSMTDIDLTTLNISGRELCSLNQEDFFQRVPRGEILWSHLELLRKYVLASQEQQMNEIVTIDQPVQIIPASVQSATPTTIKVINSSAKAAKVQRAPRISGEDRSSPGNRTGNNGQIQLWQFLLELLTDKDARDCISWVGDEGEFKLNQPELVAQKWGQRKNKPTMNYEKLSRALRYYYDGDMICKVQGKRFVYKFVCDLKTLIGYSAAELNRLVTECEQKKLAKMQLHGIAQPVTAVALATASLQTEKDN
# Procedure, shortened: as §1
# [4] = biological target: T4, ERG (Homo sapiens, UniProt P11308 1-479); conditions: protein: recombinant; tags: N-terminal GST; dsDNA, one strand shown
# T4 sequence: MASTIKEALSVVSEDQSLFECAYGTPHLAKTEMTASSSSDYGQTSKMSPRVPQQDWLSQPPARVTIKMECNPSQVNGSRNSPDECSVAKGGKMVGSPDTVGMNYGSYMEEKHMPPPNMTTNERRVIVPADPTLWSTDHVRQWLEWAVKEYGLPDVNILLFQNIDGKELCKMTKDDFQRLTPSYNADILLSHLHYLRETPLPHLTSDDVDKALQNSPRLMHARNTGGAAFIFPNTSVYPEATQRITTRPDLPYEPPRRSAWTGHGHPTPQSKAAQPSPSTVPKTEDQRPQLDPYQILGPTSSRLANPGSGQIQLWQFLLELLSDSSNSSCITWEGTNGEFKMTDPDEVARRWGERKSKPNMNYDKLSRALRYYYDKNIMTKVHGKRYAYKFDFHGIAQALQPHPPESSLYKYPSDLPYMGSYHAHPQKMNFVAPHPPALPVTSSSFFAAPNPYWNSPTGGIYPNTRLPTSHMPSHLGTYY
# Procedure, shortened: as §1
# [5] = biological target: ELF1 (Homo sapiens, UniProt P32519 1-619); conditions: protein: recombinant; tags: N-terminal GST; dsDNA, one strand shown
# Chain of ELF1 (P32519 whole entry): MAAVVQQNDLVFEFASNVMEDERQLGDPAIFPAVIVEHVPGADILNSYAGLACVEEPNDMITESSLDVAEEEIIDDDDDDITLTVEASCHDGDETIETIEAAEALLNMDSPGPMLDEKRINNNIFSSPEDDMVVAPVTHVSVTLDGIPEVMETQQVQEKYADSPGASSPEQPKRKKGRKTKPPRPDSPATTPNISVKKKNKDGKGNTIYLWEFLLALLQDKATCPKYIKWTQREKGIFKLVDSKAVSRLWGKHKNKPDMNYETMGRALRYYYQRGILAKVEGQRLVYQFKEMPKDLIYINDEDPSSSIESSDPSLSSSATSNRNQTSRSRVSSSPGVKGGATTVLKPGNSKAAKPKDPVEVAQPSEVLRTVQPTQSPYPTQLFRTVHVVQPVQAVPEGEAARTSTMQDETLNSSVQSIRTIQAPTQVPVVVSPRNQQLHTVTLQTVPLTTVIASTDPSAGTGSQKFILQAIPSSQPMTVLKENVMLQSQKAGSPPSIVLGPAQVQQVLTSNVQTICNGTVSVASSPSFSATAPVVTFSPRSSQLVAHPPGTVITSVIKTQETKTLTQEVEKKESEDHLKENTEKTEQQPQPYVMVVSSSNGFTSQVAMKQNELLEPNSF
# Procedure, shortened: as §1
# [6] = biological target: T5, EHF (Homo sapiens, UniProt Q9NZC4 1-300); conditions: protein: recombinant; tags: N-terminal GST; dsDNA, one strand shown
# T5 sequence: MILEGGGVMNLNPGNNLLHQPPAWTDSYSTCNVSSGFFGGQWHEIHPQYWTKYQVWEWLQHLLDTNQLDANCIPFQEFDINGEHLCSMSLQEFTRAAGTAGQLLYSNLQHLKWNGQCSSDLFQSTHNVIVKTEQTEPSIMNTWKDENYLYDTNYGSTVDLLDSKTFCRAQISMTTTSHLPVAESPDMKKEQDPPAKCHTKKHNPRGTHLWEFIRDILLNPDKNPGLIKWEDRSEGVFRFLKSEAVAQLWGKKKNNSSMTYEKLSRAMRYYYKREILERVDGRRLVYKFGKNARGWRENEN
# Procedure, shortened: as §1
# [7] = biological target: SPI1 (Homo sapiens, UniProt P17947 1-270); conditions: protein: recombinant; tags: N-terminal GST; dsDNA, one strand shown
# Procedure, shortened: as §1
# [8] = biological target: SPIB (Homo sapiens, UniProt Q01892 1-262); conditions: protein: recombinant; tags: N-terminal GST; dsDNA, one strand shown
# Chain of SPIB (Q01892 whole entry): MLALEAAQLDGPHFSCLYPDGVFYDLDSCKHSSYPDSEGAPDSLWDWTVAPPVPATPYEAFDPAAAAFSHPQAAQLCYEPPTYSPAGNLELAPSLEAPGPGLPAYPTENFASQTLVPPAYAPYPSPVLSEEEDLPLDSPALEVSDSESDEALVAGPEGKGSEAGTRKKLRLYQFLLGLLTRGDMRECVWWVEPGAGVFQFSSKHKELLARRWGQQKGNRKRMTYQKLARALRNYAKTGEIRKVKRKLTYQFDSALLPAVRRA
# Procedure, shortened: as §1
# [9] = biological target: T6, ELK3 (Homo sapiens, UniProt P41970 1-407); conditions: protein: recombinant; tags: N-terminal GST; dsDNA, one strand shown
# T6 sequence: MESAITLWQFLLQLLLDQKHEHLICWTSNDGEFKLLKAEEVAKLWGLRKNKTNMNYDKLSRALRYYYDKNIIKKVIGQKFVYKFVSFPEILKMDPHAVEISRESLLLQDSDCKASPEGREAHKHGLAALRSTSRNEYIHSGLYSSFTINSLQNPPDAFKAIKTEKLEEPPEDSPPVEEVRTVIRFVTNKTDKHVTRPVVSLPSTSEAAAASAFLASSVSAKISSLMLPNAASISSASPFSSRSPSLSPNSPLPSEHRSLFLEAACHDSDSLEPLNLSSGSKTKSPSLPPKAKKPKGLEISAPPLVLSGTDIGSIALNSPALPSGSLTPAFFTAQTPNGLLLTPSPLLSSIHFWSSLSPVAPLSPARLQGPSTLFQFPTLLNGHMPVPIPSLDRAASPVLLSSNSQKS
# Procedure, shortened: as §1
# [10] = biological target: T7, FEV (Homo sapiens, UniProt Q99581 1-238); conditions: protein: recombinant; tags: N-terminal GST; dsDNA, one strand shown
# T7 sequence: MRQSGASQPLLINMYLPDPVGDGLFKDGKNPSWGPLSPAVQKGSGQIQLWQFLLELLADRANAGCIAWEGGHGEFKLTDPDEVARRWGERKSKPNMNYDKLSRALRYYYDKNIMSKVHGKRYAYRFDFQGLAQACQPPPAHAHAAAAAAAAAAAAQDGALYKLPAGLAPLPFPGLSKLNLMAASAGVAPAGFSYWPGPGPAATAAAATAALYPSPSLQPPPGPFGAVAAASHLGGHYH
# Procedure, shortened: as §1
# [11] = biological target: ETV5 (Homo sapiens, UniProt P41161 1-510); conditions: protein: recombinant; tags: N-terminal GST; dsDNA, one strand shown
# Chain of ETV5 (P41161 whole entry): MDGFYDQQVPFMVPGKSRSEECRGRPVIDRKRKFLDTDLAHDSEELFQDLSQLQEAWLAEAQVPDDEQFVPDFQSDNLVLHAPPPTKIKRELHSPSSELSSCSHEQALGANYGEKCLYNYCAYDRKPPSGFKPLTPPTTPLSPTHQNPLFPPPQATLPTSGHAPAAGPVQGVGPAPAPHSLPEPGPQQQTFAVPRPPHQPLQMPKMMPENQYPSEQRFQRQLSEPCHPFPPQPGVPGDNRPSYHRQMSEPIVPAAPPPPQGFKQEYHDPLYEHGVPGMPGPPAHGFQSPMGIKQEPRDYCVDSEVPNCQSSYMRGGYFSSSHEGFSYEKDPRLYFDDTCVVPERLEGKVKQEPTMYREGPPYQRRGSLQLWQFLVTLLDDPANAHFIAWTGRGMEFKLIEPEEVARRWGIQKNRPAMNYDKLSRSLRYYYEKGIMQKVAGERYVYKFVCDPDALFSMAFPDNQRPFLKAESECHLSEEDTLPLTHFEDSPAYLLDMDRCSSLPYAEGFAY
# Procedure, shortened: as §1
# [12] = biological target: HSF1 (Homo sapiens, UniProt Q00613 1-529); conditions: protein: recombinant; tags: N-terminal GST; chain copies: 3; dsDNA, one strand shown
# Chain of HSF1 (Q00613 whole entry): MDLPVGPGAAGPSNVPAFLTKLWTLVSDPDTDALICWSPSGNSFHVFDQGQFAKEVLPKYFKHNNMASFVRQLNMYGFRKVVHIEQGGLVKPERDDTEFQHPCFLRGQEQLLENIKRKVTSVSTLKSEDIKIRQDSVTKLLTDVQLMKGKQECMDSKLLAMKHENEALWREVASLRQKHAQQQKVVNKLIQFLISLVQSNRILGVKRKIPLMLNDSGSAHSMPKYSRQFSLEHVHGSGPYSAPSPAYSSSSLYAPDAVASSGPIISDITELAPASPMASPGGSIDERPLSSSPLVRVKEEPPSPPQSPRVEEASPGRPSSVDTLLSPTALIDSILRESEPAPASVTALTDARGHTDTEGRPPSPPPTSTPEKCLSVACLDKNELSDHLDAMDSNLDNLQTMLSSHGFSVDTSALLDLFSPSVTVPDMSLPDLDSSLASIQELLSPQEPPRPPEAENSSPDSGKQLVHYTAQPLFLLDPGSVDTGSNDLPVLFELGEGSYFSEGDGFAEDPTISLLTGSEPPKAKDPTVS
# Procedure, shortened: as §1
# [13] = biological target: T8, SPIC (Homo sapiens, UniProt Q8N5J4 1-248); conditions: protein: recombinant; tags: N-terminal GST; dsDNA, one strand shown
# T8 sequence: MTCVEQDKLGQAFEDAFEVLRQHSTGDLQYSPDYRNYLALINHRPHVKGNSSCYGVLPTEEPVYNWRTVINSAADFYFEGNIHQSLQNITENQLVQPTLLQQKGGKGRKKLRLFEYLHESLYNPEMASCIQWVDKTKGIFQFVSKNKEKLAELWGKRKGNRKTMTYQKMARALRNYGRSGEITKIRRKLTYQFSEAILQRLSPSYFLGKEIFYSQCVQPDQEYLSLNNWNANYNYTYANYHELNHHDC
# Procedure, shortened: as §1
# [14] = biological target: ELF4 (Homo sapiens, UniProt Q99607 1-663); conditions: protein: recombinant; tags: N-terminal GST; dsDNA, one strand shown
# Chain of ELF4 (Q99607 whole entry): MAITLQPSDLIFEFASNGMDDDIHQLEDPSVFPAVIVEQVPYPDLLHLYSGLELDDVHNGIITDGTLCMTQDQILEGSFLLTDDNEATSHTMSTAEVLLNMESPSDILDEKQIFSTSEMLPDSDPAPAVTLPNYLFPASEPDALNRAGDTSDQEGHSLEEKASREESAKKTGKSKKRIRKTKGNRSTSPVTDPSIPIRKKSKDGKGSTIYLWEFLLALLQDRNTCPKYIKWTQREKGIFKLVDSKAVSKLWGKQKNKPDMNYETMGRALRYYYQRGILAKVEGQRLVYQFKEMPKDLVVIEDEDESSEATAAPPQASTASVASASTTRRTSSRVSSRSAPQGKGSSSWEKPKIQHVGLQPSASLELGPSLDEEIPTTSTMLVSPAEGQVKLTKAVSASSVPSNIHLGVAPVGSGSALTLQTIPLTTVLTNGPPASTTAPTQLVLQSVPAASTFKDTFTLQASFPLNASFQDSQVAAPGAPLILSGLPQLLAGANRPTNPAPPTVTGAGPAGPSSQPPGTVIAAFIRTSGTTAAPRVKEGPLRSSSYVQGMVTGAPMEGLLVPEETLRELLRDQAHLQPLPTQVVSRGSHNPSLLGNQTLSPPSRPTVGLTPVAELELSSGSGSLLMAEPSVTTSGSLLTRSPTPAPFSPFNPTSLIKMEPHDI
# Procedure, shortened: as §1
# [15] = biological target: T9, ELK4 (Homo sapiens, UniProt P28324-2 1-405); conditions: protein: recombinant; tags: N-terminal GST; dsDNA, one strand shown
# T9 sequence: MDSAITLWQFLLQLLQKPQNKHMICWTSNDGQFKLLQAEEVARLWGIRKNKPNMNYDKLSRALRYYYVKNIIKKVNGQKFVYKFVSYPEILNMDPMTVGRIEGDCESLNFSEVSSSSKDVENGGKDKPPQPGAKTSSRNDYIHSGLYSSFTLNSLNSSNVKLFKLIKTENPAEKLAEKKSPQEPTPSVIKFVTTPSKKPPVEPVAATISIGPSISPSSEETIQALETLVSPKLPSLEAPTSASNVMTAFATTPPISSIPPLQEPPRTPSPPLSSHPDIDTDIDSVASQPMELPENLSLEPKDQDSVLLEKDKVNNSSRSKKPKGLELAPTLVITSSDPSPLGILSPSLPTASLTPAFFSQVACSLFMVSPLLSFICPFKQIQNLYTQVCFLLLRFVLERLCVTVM
# Procedure, shortened: as §1
# [16] = biological target: T10, ETV2 (Homo sapiens, UniProt O00321 1-342); conditions: protein: recombinant; tags: N-terminal GST; dsDNA, one strand shown
# T10 sequence: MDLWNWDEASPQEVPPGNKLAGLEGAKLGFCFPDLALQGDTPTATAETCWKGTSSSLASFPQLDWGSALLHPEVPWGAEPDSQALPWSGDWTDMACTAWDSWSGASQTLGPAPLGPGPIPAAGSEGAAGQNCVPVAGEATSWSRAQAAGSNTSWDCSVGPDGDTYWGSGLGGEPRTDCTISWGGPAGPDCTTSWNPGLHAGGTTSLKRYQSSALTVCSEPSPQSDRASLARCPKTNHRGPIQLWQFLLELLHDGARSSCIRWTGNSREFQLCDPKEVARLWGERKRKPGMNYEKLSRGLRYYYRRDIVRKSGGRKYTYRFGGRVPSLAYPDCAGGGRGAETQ
# Procedure, shortened: as §1
# [17] = biological target: T11, ELF3 (Homo sapiens, UniProt P78545 1-371); conditions: protein: recombinant; tags: N-terminal GST; dsDNA, one strand shown
# T11 sequence: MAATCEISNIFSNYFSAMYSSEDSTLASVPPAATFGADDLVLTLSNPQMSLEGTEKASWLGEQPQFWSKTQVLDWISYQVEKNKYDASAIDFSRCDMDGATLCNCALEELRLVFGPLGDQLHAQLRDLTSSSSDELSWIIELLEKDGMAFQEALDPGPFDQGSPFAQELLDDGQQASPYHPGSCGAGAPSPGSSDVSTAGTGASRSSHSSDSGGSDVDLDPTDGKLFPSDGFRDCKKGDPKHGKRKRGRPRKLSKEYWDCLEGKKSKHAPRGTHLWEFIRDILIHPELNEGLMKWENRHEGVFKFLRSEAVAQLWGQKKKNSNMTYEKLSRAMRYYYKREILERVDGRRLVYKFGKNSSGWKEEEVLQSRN
# Procedure, shortened: as §1
# [18] = biological target: CRX (Homo sapiens, UniProt O43186 1-299); conditions: protein: recombinant; tags: N-terminal GST; dsDNA, one strand shown
# Chain of CRX (O43186 whole entry): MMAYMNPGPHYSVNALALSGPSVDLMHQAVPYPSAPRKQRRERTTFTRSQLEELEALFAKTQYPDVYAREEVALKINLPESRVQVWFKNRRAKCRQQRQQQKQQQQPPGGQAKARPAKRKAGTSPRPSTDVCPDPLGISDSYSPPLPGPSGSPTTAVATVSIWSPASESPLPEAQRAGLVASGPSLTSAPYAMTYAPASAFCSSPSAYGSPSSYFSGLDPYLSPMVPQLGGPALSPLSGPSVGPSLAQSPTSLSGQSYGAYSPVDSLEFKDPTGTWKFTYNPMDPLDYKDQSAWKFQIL
# Procedure, shortened: as §1
# [19] = biological target: ETV1 (Homo sapiens, UniProt P50549 1-477); conditions: protein: recombinant; tags: N-terminal GST; dsDNA, one strand shown
# Chain of ETV1 (P50549 whole entry): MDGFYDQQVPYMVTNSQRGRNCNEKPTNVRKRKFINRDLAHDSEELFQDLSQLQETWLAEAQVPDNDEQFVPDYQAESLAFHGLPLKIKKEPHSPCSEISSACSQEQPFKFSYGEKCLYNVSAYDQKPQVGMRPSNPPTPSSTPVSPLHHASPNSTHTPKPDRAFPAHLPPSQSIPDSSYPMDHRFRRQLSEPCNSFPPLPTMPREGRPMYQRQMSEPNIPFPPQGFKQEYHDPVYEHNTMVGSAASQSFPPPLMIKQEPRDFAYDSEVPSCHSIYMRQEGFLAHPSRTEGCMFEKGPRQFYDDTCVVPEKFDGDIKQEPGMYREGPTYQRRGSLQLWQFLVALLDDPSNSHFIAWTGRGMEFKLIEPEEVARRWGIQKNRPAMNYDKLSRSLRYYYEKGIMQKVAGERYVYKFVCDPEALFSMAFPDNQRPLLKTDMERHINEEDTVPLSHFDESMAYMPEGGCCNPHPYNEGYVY
# Procedure, shortened: as §1
sequence,measurement,setting,value
TAAAGT,binding signal,[1],"1.22 fold enrichment (6-mer frequency, TF over GST control)"
same,binding signal,[2],"1.14 fold enrichment (6-mer frequency, TF over GST control)"
same,binding signal,[3],"1.24 fold enrichment (6-mer frequency, TF over GST control)"
same,binding signal,[4],"1.17 fold enrichment (6-mer frequency, TF over GST control)"
same,binding signal,[5],"1.18 fold enrichment (6-mer frequency, TF over GST control)"
same,binding signal,[6],"1.18 fold enrichment (6-mer frequency, TF over GST control)"
same,binding signal,[7],"1.21 fold enrichment (6-mer frequency, TF over GST control)"
same,binding signal,[8],"1.11 fold enrichment (6-mer frequency, TF over GST control)"
same,binding signal,[9],"1.38 fold enrichment (6-mer frequency, TF over GST control)"
same,binding signal,[10],"1.1 fold enrichment (6-mer frequency, TF over GST control)"
same,binding signal,[11],"1.13 fold enrichment (6-mer frequency, TF over GST control)"
same,binding signal,[12],"1.37 fold enrichment (6-mer frequency, TF over GST control)"
same,binding signal,[13],"1.13 fold enrichment (6-mer frequency, TF over GST control)"
same,binding signal,[14],"1.13 fold enrichment (6-mer frequency, TF over GST control)"
same,binding signal,[15],"1.27 fold enrichment (6-mer frequency, TF over GST control)"
same,binding signal,[16],"1.11 fold enrichment (6-mer frequency, TF over GST control)"
same,binding signal,[17],"1.13 fold enrichment (6-mer frequency, TF over GST control)"
same,binding signal,[18],"1.75 fold enrichment (6-mer frequency, TF over GST control)"
same,binding signal,[19],"1.21 fold enrichment (6-mer frequency, TF over GST control)"
